Only some compounds are listed: those with a hit (about 11% of all), similar ones and a draw of the others.
IMPase inh = IMPase inhibition in cells. 120,000 tested, under 10 active. P97697. inhibition (IP1 accumulation), % at 46.1 µM. CHO-M1 cells, IP1 accumulation, HTRF TR-FRET ratio; active = well fitted curve in the direction sought with a large enough effect in the signal ratio, not every such curve was filed as active; inconclusive = small, poorly fitted or top-dose-only effect, or a change in a side signal; inactive = no such curve, though single readings can be large or run the other way; the % refers to the signal ratio;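 note: cells stimulated with carbachol in lithium chloride buffer; plate controls were DMSO basal wells for no effect and reference inhibitor wells for full effect; higher means more IMPase inhibition seen as more IP1 and lower FRET ratio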
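CHO-M1, 2000 cells/well, cultured 16–30 h; cpd up to 46 uM; carbachol (50 uM solution, stimulation buffer w/ 50 mM LiCl, pH 7.4), 30 min 37C; IP-One TR-FRET, 10 min RT; Ex 320/Em 665, 620; Hill-fit AC50.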
ALDH1A1 inh = ALDH1A1 (human) enzyme inhibition; AID 1030; hit rate 7.3% among 220,000; Purified ALDH1A1, NADH fluorescence, propionaldehyde substrate; Potency, µM (titrated, usually from 75.3 µM), for the others: top-dose activity, negative = inhibition, actives largely listed as inhibitors; P00352;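 note: potency is the fitted concentration of half-maximal effect; plate controls were no enzyme wells and a reference inhibitor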
Target sequence (P00352 whole entry, looked up): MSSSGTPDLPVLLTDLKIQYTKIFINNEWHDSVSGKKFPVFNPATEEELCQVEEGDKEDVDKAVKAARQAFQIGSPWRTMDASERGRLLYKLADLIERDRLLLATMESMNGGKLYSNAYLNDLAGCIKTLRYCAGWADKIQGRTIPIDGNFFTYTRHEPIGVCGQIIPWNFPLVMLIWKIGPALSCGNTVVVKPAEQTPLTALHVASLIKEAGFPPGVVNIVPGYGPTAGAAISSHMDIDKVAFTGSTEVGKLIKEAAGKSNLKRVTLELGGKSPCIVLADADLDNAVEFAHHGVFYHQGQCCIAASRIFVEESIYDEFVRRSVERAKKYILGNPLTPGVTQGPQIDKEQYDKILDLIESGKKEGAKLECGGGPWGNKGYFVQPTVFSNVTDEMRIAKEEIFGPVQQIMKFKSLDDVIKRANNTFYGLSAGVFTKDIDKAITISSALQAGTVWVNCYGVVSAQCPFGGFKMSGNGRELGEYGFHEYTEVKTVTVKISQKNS
IMPase Li cell = cell-permeable IMPase inhibitors with lithium potentiation. CHO-M1 cells, IP1 TR-FRET (IP-One), carbachol + lithium. Potency, µM (series often up to 59.4 µM), without a hit: top-dose activity, negative = IMPase inhibition, hits mostly inhibitors. hit rate 0.35% among 210,000; active = well fitted curve in the direction sought with a large enough effect; inconclusive = small, poorly fitted or top-dose-only effect, or another doubt; inactive = no such curve, though single readings can be large; an effect the other way counts as inactive or inconclusive;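 note: IP1 builds up when IMPase is blocked and the TR-FRET signal falls; potency is the fitted concentration of half-maximal effect; plate controls were basal vehicle for no effect and high inhibitor control for full effect; nearly all actives have a fitted effect of over 50% in size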
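CHO-M1, 2000 cells/well, 16–30 h culture; cpd + low Li+, 30 min 37C; lysis with d2-IP1/Eu-anti-IP1 Ab, 10 min RT; TR-FRET 665/620 ratio and 620 channel; AC50 via Hill.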
12-hLO inh = 12-hLO (ALOX12) enzyme inhibition | P18054 | purified 12-hLO, xylenol orange hydroperoxide absorbance | Potency, µM (doses to about 57.1 µM), for the others: at the top dose activity change, negative = inhibition, hits mostly inhibitors | hit rate 0.12% among 150,000 | AID 1452; active = well fitted curve in the direction sought with a large enough effect; inconclusive = small, poorly fitted or top-dose-only effect, or another doubt; inactive = no such curve, though single readings can be large; an effect the other way counts as inactive or inconclusive; note: potency is the fitted concentration of half-maximal effect; nearly all actives have a fitted effect of over 55% in size
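Lipoxygenase turnover measured by absorbance at 573 and 405 nm after Fe-XO development. Human 12hLO 150 nM, arachidonate 40 uM, pH 7.0 Hepes buffer with detergent; 15 min compound preincubation, 30 min reaction.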
HPGD inh = HPGD (human) dehydrogenase inhibition; hit rate 4.3% among 150,000; AID 894; P15428; purified HPGD, NADH fluorescence kinetic, PGE2 substrate; Potency, µM, without a hit: at the top dose activity change, negative = inhibition, hits mostly inhibitors; note: potency is the fitted concentration of half-maximal effect
Target sequence (P15428 whole entry, looked up): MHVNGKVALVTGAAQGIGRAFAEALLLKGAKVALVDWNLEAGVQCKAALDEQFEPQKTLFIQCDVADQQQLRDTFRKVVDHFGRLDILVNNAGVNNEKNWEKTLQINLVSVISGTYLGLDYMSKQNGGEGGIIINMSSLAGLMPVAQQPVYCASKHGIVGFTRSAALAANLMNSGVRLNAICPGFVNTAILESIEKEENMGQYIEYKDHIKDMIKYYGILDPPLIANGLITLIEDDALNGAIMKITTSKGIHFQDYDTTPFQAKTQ
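NADH formation kinetics: reaction with 30 uM PGE2 and 1 mM NAD+ (final), 20 nM enzyme, Tris-HCl pH 8 with Tween 20, after 15 min compound preincubation at room temperature. Fluorescence change, last versus first of five reads.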
PNC inhibitor = blocks assembly of the perinucleolar compartment; PC3M PTB-GFP, PNC prevalence imaging, 16 h; hits give low values; activity change (PNC), negative = inhibition, % at 10 µM; hit rate 3.1% among 140,000; AID 2417;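 active = readout at or below -70, meaning at least 70% loss of cells showing the perinucleolar compartment, a nuclear body marking cancer cells; inconclusive = readout between -30 and a set limit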;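 note: plate controls were DMSO wells for no effect and camptothecin positive control wells for full effect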
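Read-out is percentage of cells bearing a perinucleolar compartment, from automated 20x imaging of fixed, Hoechst-stained PC3M PTB-GFP cells. Cells were seeded 4 h, then exposed 16 h to compound (23 nl of library stock) in duplicate plates.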
* marks the source's active call; other numbers are inactive results; ? = inconclusive; nt = no result shown; [ ] = dose if it differs, or a comment. Unless noted, calls come from the whole dose curve; as a rule, active = well fitted inhibition curve with a large enough effect (not every such curve was filed as active); inconclusive = small, poorly fitted or top-dose-only effect, or another doubt; inactive = no such curve, though single readings can be large or run the other way. Unless noted, % is set by controls: 0 for no effect and ±100 for the full control effect.

SMILES | IMPase inh | ALDH1A1 inh | IMPase Li cell | 12-hLO inh | HPGD inh | PNC inhibitor
COCCN1C(=O)C(CC(=O)Nc2ccccc2)SC1=Nc1ccc(OC)cc1 (centres undefined) | -1.6 | -7.4% | 21.6%[38.3 µM] | -4.7% | -6.0% | 1.8
N#C/C(Cn1c[n+](NC(=O)Nc2ccccc2)cn1)=N/O | 3.5 | 31.6µM* | -12.8%[38.3 µM] | -10.7% | -8.5% | 16.3
O=C(c1ccc(-n2cnnn2)cc1)N1CCOCC1 | 0.5 | -10.4% | -12.0%[38.3 µM] | -1.7% | -24.1% | 25.7
C=CCN1c2ccccc2[C@]23C[C@@H](C(=O)OC)N(S(=O)(=O)c4ccc5c(c4)OCCN5C)C2=NC(C(=O)OC)=C(C(=O)OC)[C@H]13 | nt | 5.8%[13.5 µM] | 1.9% | -3.3%[11.4 µM] | 2.8% | nt
CCOC(=O)NC1(NCC(C)C)Oc2ccccc2O1 | 1.6 | ? | 30.1%[38.3 µM] | -14.9% | -6.0% | -22.6
C=C(C)C(=O)OC[C@@H]1CCC[N@+]2(C)CCCCC12 (some centres undefined) | nt | -0.5% | 32.6% | nt | -8.3% | nt
CCOC(=O)c1sc2nc(C(C)C)c3c(c2c1N)CCC3 | -6.0 | ? | -9.9% | 0.9% | ? | 36.7
O=C(CN1C(=O)C2C3c4ccccc4C(c4ccccc43)C2C1=O)Nc1ccccc1C(=O)O (centres undefined) | nt | 4.8% | -1.0% | 2.0% | -19.2% | -25.1
Cc1ccc(OCCCC(=O)NCc2ccco2)cc1 | 5.1 | 3.8% | -5.4%[38.3 µM] | -8.2% | 25.1µM* | 56.6
N=C(N)c1ccc(N2CCN(C3CCN(CC(=O)O)CC3)CC2)cc1 | nt | -2.9% | -9.7% | 1.7% | -5.5% | nt
Cc1ccc(C)c(N2CCN(C(=O)C3CCCN(S(=O)(=O)c4c(C)[nH]c(=O)[nH]c4=O)C3)CC2)c1 (centres undefined) | -6.8 | 4.9% | -0.8%[38.3 µM] | 3.0% | -3.8% | -86.3*
COc1ccccc1-c1cc(C(=O)N/N=C/c2sccc2C)c2ccccc2n1 | -0.6 | ? | -13.6%[38.3 µM] | -6.7% | ? | 10.6
Cc1ccc(C(=O)CN2CCC(NC(=O)C3CCCCC3)CC2)cc1 | -7.7 | 14.1µM* | 8.8%[38.3 µM] | -6.7% | -9.9% | 38.6
Fc1ccc(CN2CCCCCC2)c(F)c1 | -1.6 | -11.4% | 15.5%[38.3 µM] | 1.3% | -8.0% | -29.6
Cc1ccc(NC(=O)CCl)c(C)c1 | nt | 0.282µM* | 7.9% | nt | nt | nt
O=[N+]([O-])c1ccc(-c2nnc(-c3ccccc3)c(NCCCO)n2)cc1 | nt | ? | 0.0% | 0.3% | -18.1% | -85.1*
Cc1ccc(C(=O)NC(=S)Nc2cccc(NC(=O)c3ccccc3Cl)c2)cc1[N+](=O)[O-] | nt | 12.6µM* | -4.1% | ? | -13.1% | ?
Cc1noc(C)c1CS(=O)(=O)c1ccc([N+](=O)[O-])cc1 | nt | 31.6µM* | 4.7% | nt | nt | nt
Cc1cccc(C)c1-n1c(C)cc(/C=N/NC(=O)c2ccncc2)c1C | 5.7 | 28.2µM* | 9.9%[38.3 µM] | -1.2% | -10.1% | ?
COc1cccc(-c2cc(=O)c3ccc(OC)cc3o2)c1 | nt | ? | 3.9% | 0.0% | ? | nt
O=C1Nc2ccccc2C(=O)N2CCC[C@@H]12 | nt | 10.8% | 9.5% | nt | -2.7% | nt
CCOC(=O)C(=O)C1=C(N2CCOCC2)/C(=C\c2ccc(F)cc2)CC1 | nt | 12.6µM* | 5.9% | 5.4% | -11.5% | -4.0
CCC1CCCCN1S(=O)(=O)c1ccc(NC(=O)CSc2ncccc2C(=O)O)cc1 (centres undefined) | -2.4 | ? | -7.6%[38.3 µM] | -3.4% | 14.1µM* | -1.5
CC1CCCN(c2nc3c(c(=O)n(C)c(=O)n3C)n2Cc2ccccc2)C1 (centres undefined) | 4.9 | 1.78µM* | 16.2%[38.3 µM] | -10.8% | -6.1% | 0.7
COCCn1c(=O)c(-c2ccc(F)cc2)nc2cncnc21 | nt | -9.0% | -8.4% | -1.0% | -14.8% | nt
SMILES | IMPase inh | ALDH1A1 inh | IMPase Li cell | 12-hLO inh | HPGD inh | PNC inhibitor
CCCOc1ccc(C2c3c(oc4ccccc4c3=O)C(=O)N2c2nc(C)c(C(=O)OCC)s2)cc1 (centres undefined) | -0.5 | nt | nt | nt | nt | nt
O=[N+]([O-])c1cc(S(=O)(=O)C(F)(F)F)ccc1Sc1nc2ccccc2s1 | 18.3 | -14.9% | 25.8%[38.3 µM] | -2.8% | 25.1µM* | 113.3
CCOC(=O)C1CCN(c2c(NCc3ccc(C(=O)NC4CCCC4)cc3)c(=O)c2=O)CC1 | 3.3 | -9.9% | 4.9%[38.3 µM] | -3.2% | 2µM* | -13.3
CCc1nn(-c2ccccc2)c2nc(-c3cccc(OC)c3)c3cc(OC)c(OC)cc3c12 | -0.1 | nt | nt | nt | nt | nt
CCc1cccc2c(C(=O)COC(=O)c3nn(C)c(=O)c4ccccc34)c[nH]c12 | 0.6 | ? | 5.7%[38.3 µM] | -4.1% | ? | -108.6*
O=Cc1cccn1-c1nccc(-c2ccco2)n1 | nt | 22.4µM* | -11.9% | nt | nt | nt
CCCCCCCCCCCCCCCCCC(=O)NC[C@@H](COP(=O)([O-])OCC[N+](C)(C)C)OCC | 3.8 | nt | nt | 23.1% | nt | nt
COc1ccccc1CNc1ncnc2ccc(-c3cccc(C#N)c3)cc12 | nt | ? | 24.1% | nt | nt | nt
O=C(COC(=O)Cn1c(C(F)(F)F)nc2ccccc21)Nc1ccc2c(c1)OCCO2 | -2.2 | -18.3% | 22.9%[38.3 µM] | -1.9% | 1.1% | -8.5
Cc1cccn2cc(CNC(=O)c3ccc(Br)o3)nc12 | nt | -7.1% | 6.3% | nt | nt | nt
NC(=O)c1c(NC(=O)CSc2nnc(-c3ccco3)n2-c2ccccc2)sc2c1CCC2 | ? | ? | -17.2%[38.3 µM] | -25.4% | 28.2µM* | -10.0
Nc1nc(C2CC(=O)OC23CCCCC3)cs1 (centres undefined) | 14.2 | ? | -2.5% | -0.3% | -7.4% | -118.9*
COc1ccc(/C=N/NC(=O)COc2ccccc2-c2ccccc2)cc1 | -8.5[1.84 µM] | -6.7% | 45.8%[38.3 µM] | 0.9% | -23.2% | -114.6*
NS(=O)(=O)c1ccc(NC(=O)c2cc(-c3cccs3)nc3ccccc23)cc1 | -9.9 | ? | 6.8% | -3.8% | ? | -115.1*
CCCOC(=O)CN1C(=O)c2ccccc2C1=O | 0.8 | 22.4µM* | 9.3%[38.3 µM] | -5.2% | -5.9% | -12.7
CCOC(=O)c1c(/N=C/N(C)C)sc(/C=N/Nc2ccccc2)c1-c1ccccc1Cl | 1.6 | 12.6µM* | nt | -13.4% | nt | 48.7
Cc1ccc2cc(C=C(C#N)C#N)c(N3CCCCC3)nc2c1 | -2.5 | 7.94µM* | -27.5%[38.3 µM] | -0.7% | -5.0% | -11.3
COc1ccc(NC(=O)N2CC3(CCN(C(=O)c4c(C)noc4C)CC3)C2)cc1 | nt | ? | 11.2% | -1.0% | -22.0% | nt
Cc1ccc(NC(=O)CCOc2ccccc2C)cc1F | nt | -0.3% | 0.9% | nt | nt | nt
COCc1cc(=O)[nH]c(Nc2nc3ccccc3o2)n1 | -2.0 | 15.0% | -7.3%[38.3 µM] | -3.5% | -12.8% | -17.2
CCOc1cc(/C=C/C(=O)O)ccc1OCc1ccccc1 | nt | 1.3% | 12.3% | nt | nt | nt
Cc1cc(=O)oc2cc(OCC(=O)OCc3nnc(-c4ccccc4)o3)ccc12 | -4.7 | ? | -2.2% | 10.2% | ? | -85.6*

Bioassay records from PubChem BioAssay.
